Source: PubChem
In the library only some 2.2% were active in any assay of this set; here they are far more common.
KLF5 inh: kruppel-like factor 5 inhibition; 290,000 compounds, 0.23% hits; AID 1700; DLD-1 KLF5 promoter-luciferase reporter, luminescence; inhibition, % at 5 µM;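 active = inhibition above a per-plate limit of that plate's mean compound inhibition plus 3 SD, cut at about 60% in these data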;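 also: higher means less KLF5 promoter-driven luciferase light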
IEC-6 cytotox: IEC-6 cytotoxicity, counter-screen for KLF5 inhibitors | luminescence viability | inhibition, % at 5 µM | 290,000 compounds, 0.78% hits; in the data active = inhibition above about 22%
APP transl inh: APP translation inhibition. inhibition, % at 2 µM. SH-SY5Y APP 5'UTR-luciferase reporter, luminescence. 190,000 compounds, 0.82% hits;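 active = inhibition above a set limit, derived from the sample mean plus 3 SD, cut at about 45% in these data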
Ba/F3 V617F tox: reduce viability of Ba/F3 cells dependent on JAK2V617F. Ba/F3 EpoR-JAK2V617F viability, ATP luminescence. inhibition, % at 5.6 µM. 220,000 compounds, 1.1% hits. AID 1446;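 active = inhibition above the campaign mean plus 3 SD over all tested compounds, cut at about 24% in these data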;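 also: cytokine-independent growth of Ba/F3 cells driven by EpoR plus mutant JAK2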
BaF3 parental: reduces parental Ba/F3 cell viability, JAK2V617F counter-screen | inhibition, % at 5.6 µM | CellTiter-Glo ATP luminescence | 220,000 compounds, 1.1% hits;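 active = inhibition above a per-campaign cutoff, the mean inhibition of all tested compounds plus 3 SD, cut at about 27% in these data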
aSyn 5UTR inh: MLPCN primary screen, SNCA 5' untranslated region | alpha-synuclein 5'UTR reporter, inhibitor activity | inhibition, % (tested at 7.5 µM) | 300,000 compounds, 0.82% hits; in the data active = inhibition above about 60%;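 also: H4 neuroglioblastoma cells stably carrying SNCA 5'UTR luciferase fusion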
Of the large screens only hits and unclear results are named; the others gave an inactive call.

Clc1ccc(-c2cn3cccnc3n2)cc1	none
CCCC1=[N+](CC)CCn2c(C)ccc21	Ba/F3 V617F tox 61, BaF3 parental 64
Cc1nnn(-c2nonc2N)c1C(=O)N/N=C/c1ccccc1O	APP transl inh 64, aSyn 5UTR inh 68
O=c1nc(SCc2c(F)cccc2Cl)nc(-c2ccc(Cl)cc2)[nH]1	BaF3 parental 40.3 (no result: APP transl inh)
Cc1ccc([N+](=O)[O-])cc1NC(=O)Nc1cccc(F)c1	Ba/F3 V617F tox 40, BaF3 parental 37 (no result: APP transl inh)
CCCC1=[N+](CC(=O)c2ccccc2)CCn2c(C)ccc21	Ba/F3 V617F tox 32, BaF3 parental 27
CCOc1ccc(CN=C(N)N=C(N)N)cc1Cl	BaF3 parental 27
c1ccc(CCc2nc3ccccc3[nH]2)cc1	none
O=C(Nc1ncccc1O)c1ccc2c(c1)OCCO2	none (no result: KLF5 inh, IEC-6 cytotox, APP transl inh, Ba/F3 V617F tox, BaF3 parental)
Cc1ccc(C(=S)N2CCN(Cc3ccccc3)CC2)cc1	none
COc1ccc2c(c1)C1C=CCC1C(c1cc3c(cc1Br)OCO3)N2 (configuration not stated)	none
O=C(N/N=C/c1sc(N2CCOCC2)nc1-c1ccccc1)c1cccc(S(=O)(=O)N2CCCC2)c1	aSyn 5UTR inh 99
Cc1cc(-c2ccccc2)nc(SCc2ccc(C(=O)O)o2)n1	none
CC1(C)CC(=O)C(C(=S)Nc2ccccc2)=C(NCCN2CCOCC2)C1	BaF3 parental 35
COc1cc(NC(=O)c2ccccc2Cl)c2ncccc2c1	none (no result: APP transl inh, Ba/F3 V617F tox, BaF3 parental)
O=C(CN(c1cccc([N+](=O)[O-])c1)S(=O)(=O)c1ccccc1)N(Cc1ccccc1)Cc1ccccc1	none
Nc1cccc2nc3ccccc3cc12	Ba/F3 V617F tox 41, BaF3 parental 29, aSyn 5UTR inh 101 (no result: APP transl inh)
Cc1c(NC(=O)c2ccc(C(C)(C)C)cc2)cccc1[N+](=O)[O-]	none
COc1ccc(C(CC(=O)Nc2ccc(Cl)cc2F)NC(=O)C(F)(F)F)cc1 (configuration not stated)	none (no result: APP transl inh)
COc1ccc(-n2cc(-c3ccc(OC(F)F)cc3)[n+]3c2CCCCC3)cc1	Ba/F3 V617F tox 72, BaF3 parental 64
COC(=O)c1sccc1NC(=O)c1cc(-c2cccc(C)c2)nc2ccccc12	none
Oc1ccc(N=Nc2c(O)ccc3ccccc23)cc1	BaF3 parental 42
Nc1c(C(=O)N2CCOCC2)sc2nc3c(cc12)CCCC3	aSyn 5UTR inh 76 (no result: APP transl inh, Ba/F3 V617F tox, BaF3 parental)
O=C(Nc1ccc(Cl)c(S(=O)(=O)N2CCOCC2)c1)c1cn2ccccc2n1	none
COc1ccc(CN(C)C(=O)c2ccc(NS(=O)(=O)c3ccc4[nH]c(=O)[nH]c4c3)cc2)c(OC)c1	none (no result: APP transl inh, Ba/F3 V617F tox, BaF3 parental)
CC1CCCCN1c1ncnc(N)c1[N+](=O)[O-] (configuration not stated)	none
Cc1cc(C(=O)COC(=O)c2ccccc2Br)c(C)n1CC1CCCO1 (configuration not stated)	none (no result: APP transl inh)
Cc1cccc2c1Sc1ccc(Cl)cc1CC2N1CCNCC1 (configuration not stated)	aSyn 5UTR inh 104.2 (no result: KLF5 inh, IEC-6 cytotox, APP transl inh, Ba/F3 V617F tox, BaF3 parental)
CCOCCn1c(N2CCN(c3ccccc3)CC2)nc2c1c(=O)[nH]c(=O)n2C	BaF3 parental 54
Cc1c(CCOC(=O)CC23CC4CC(CC(C4)C2)C3)sc[n+]1Cc1ccccc1	Ba/F3 V617F tox 29, BaF3 parental 41
CC(=O)N(C(C)=O)c1ncc2c([nH]c3ccccc32)c1C#N	aSyn 5UTR inh 65
COC(=O)c1sccc1NC(=O)c1c(C)c(-c2cccc(Cl)c2)nc2ccccc12	APP transl inh 49.6
CC[n+]1c(C)sc2c3ccsc3ccc21	none
Cc1ccc(NC(=O)N2CCCC2C(=O)NCCC2=CCCCC2)cc1 (configuration not stated)	APP transl inh 48
C=C(C)CSc1nc2ccccc2[nH]1	BaF3 parental 88.8
COc1cc(/C=N/NC(N)=S)ccc1OC(=O)c1ccc(C)cc1	none
CCOc1ccc2nc(NC(=O)C3(C)CC3(Br)Br)sc2c1 (configuration not stated)	none (no result: KLF5 inh, IEC-6 cytotox, APP transl inh, Ba/F3 V617F tox, BaF3 parental)
CC(NCc1ccccc1)C1COc2ccccc2O1 (configuration not stated)	none
COc1ccc(C2c3ccc4ccccc4c3Oc3ncn(CCN4CCOCC4)c(=N)c32)cc1 (configuration not stated)	none
CC(C)[N+]1(C)[C@@H]2CC[C@H]1CC(OC(=O)C(CO)c1ccccc1)C2 (some centres not stated)	none
Cc1ccc(C#CC[N+]2(C)CCCCC2)cc1	Ba/F3 V617F tox 54, BaF3 parental 57 (no result: APP transl inh)
COc1ccc(Cl)cc1C(Nc1cccnc1)c1ccc2cccnc2c1O (configuration not stated)	none
COc1ccc(/C=N/NC(=O)c2cc3cc(OC)c(OC)cc3[nH]2)cc1	none (no result: APP transl inh, Ba/F3 V617F tox, BaF3 parental)
COc1cccc(NC(=O)CSc2nc3ccccc3cc2Cc2ccccc2)c1	none
O=C1OC(/C(=C\Nc2ccc(F)cc2F)[N+](=O)[O-])c2ccccc21 (configuration not stated)	none
C(C#CCCCCCCCCC[n+]1ccccc1)#CCCCCCCCCC[n+]1ccccc1	IEC-6 cytotox 51.0, aSyn 5UTR inh 73.3 (no result: APP transl inh, Ba/F3 V617F tox, BaF3 parental)
O=C(N/N=C/C1C(c2ccccc2)C1(Cl)Cl)c1cccc(Br)c1 (configuration not stated)	none
CCc1cc(C(=O)N2CCCC(CCC(=O)N3CCN(c4ccccn4)CC3)C2)no1 (configuration not stated)	none
COc1ccc(N2C(=O)CCC(C(=O)N3CCC(C(N)=O)CC3)C2c2ccc(F)cc2)cc1 (configuration not stated)	BaF3 parental 69
CN(C(=O)CSc1nnc2ccccn12)c1c(N)n(Cc2ccccc2)c(=O)[nH]c1=O	none
c1ccc2nc(-c3ccc(N4CCOCC4)cc3)ccc2c1	aSyn 5UTR inh 103.7 (no result: APP transl inh)
C=CCN(CC(=O)NCC1CCCO1)C(=O)CCC(=O)Nc1cc(C)on1 (configuration not stated)	BaF3 parental 93
Cc1ccc(-c2c[n+](Cc3cccc(Cl)c3)c3n2CCC3)cc1	Ba/F3 V617F tox 82, BaF3 parental 75 (no result: APP transl inh)
Cc1ccc(-c2nc3cc(C)ccc3o2)cc1	aSyn 5UTR inh 72.5
Cc1cc(N2CCN(Cc3cn(C)nc3-c3ccccc3F)CC2)cc(C)n1	IEC-6 cytotox 28.1, APP transl inh 81.3, aSyn 5UTR inh 90.9
CCN1CCN(C(=S)c2ccc(-c3ccccc3)cc2)CC1	aSyn 5UTR inh 66
COc1ccccc1Oc1ccc(S(=O)(=O)N2CCOCC2)cc1S(=O)(=O)N1CCOCC1	none
